Structures are written as SMILES. Results filed as inconclusive are left out. The source made the active and inactive calls. Rule for the calls: active = hit-call score of the fitted dose curve at least 0.9, where 1 is the maximum; inconclusive = response in the unintended direction; inactive = score below 0.9.

These results are taken from PubChem BioAssay (EPA / NIEHS).

Assay [1] can be described thus: Tanguay_ZF_120hpf_YSE_legacy: (Legacy) Oregon State University Tanguay Lab 120 Hour Post-fertilization zebrafish Assay for Yolk Sac Edema (AID 2283634).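 For AC50: actives raise the incidence of yolk sac edema above the DMSO baseline.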 The method in brief:
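Dechorionate (pronase, 4 hpf) → place one 6 hpf embryo per well → static compound exposure, sealed and foil-covered, 28C, to 120 hpf → record yolk sac edema as present or absent. Final DMSO 0.64%.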

Assay [2] in a line: Tanguay_ZF_120hpf_AXIS_legacy: (Legacy) Oregon State University Tanguay Lab 120 Hour Post-fertilization zebrafish Assay for Body Axis Malformation (AID 2283635).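 For AC50: potency for an increased fraction of larvae scored with body axis malformation.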 The essentials:
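Chorion is removed with pronase at 4 hpf, then single 6 hpf embryos are dosed (final DMSO 0.64%) and held statically at 28C in sealed, foil-covered plates. At 120 hpf body axis malformation is recorded as present or absent.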

Assay [3] can be described thus: Tanguay_ZF_120hpf_SNOU_legacy: (Legacy) Oregon State University Tanguay Lab 120 Hour Post-fertilization zebrafish Assay for Snout Malformation (AID 2283637). The method in brief: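 Binary brightfield scoring of snout malformation at 120 hpf. Dechorionated 5D wild-type embryos, one per well, static exposure from 6 hpf at 28C, sealed and dark; final DMSO 0.64% (vol/vol), DMSO as baseline; 5uM trimethyltin chloride positive control.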

Assay [4] in a line: Tanguay_ZF_120hpf_JAW_legacy: (Legacy) Oregon State University Tanguay Lab 120 Hour Post-fertilization zebrafish Assay for Jaw Malformation (AID 2283638).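 For AC50: active means more embryos with jaw malformation than DMSO controls.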 The essentials: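 Steps: dechorionate 4 hpf embryos (pronase); plate 1/well at 6 hpf; add test chemical, 0.64% DMSO final; seal, cover, hold at 28C statically to 120 hpf; score jaw defect presence/absence microscopically. Dead embryos not scored.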

The nature of assay [5]: Tanguay_ZF_120hpf_OTIC_legacy: (Legacy) Oregon State University Tanguay Lab 120 Hour Post-fertilization zebrafish Assay for Otic Vesicle Malformation (AID 2283639). The essentials:
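Wild-type zebrafish larvae, whole-embryo exposure from early stage to 120 hpf at 28C. Binary brightfield scoring of otic vesicle morphology, fitted in the positive direction against the DMSO baseline.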

Assay [6] can be described thus: Tanguay_ZF_120hpf_PE_legacy: (Legacy) Oregon State University Tanguay Lab 120 Hour Post-fertilization zebrafish Assay for Pericardial Edema (AID 2283640).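 For AC50: potency for increased incidence of pericardial edema versus DMSO baseline.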 The method in brief: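 Embryos from wild-type 5D adults were staged, then dosed in 0.64% DMSO. They were kept sealed in the dark at 28C until 120 hpf. Pericardial edema was then recorded as present or absent.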

Assay [7] is described as follows: Tanguay_ZF_120hpf_BRAI_legacy: (Legacy) Oregon State University Tanguay Lab 120 Hour Post-fertilization zebrafish Assay for Brain Malformation (AID 2283641). The method in brief:
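Wild-type 5D larvae, static waterborne exposure to 120 hpf, 28C, 0.64% v/v DMSO. Brightfield scoring of brain defects, binary; dead embryos excluded. Positive ctrl 5uM trimethyltin chloride.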

Assay [8] in a line: Tanguay_ZF_120hpf_PFIN_legacy: (Legacy) Oregon State University Tanguay Lab 120 Hour Post-fertilization zebrafish Assay for Pectoral Fin Malformation (AID 2283648).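 Note: each larva judged yes or no for fin defect by brightfield with dead larvae skipped.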 The essentials: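 Binary pectoral fin malformation call at 120 hpf by brightfield microscopy; 5D wild-type zebrafish, chorion removed at 4 hpf, one embryo per well from 6 hpf, static exposure at 28C; DMSO (0.64% final) as baseline.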

The nature of assay [9]: Tanguay_ZF_120hpf_CFIN_legacy: (Legacy) Oregon State University Tanguay Lab 120 Hour Post-fertilization zebrafish Assay for Caudal Fin Malformation (AID 2283649). The essentials:
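Binary presence or absence of caudal fin malformation at 120 hpf, read by brightfield microscopy, with DMSO as baseline. Larvae came from 5D wild-type embryos exposed statically from 6 hpf at 28C after pronase dechorionation.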

A short description of assay [10]: Tanguay_ZF_120hpf_CIRC_legacy: (Legacy) Oregon State University Tanguay Lab 120 Hour Post-fertilization zebrafish Assay for Circulatory Malformation (AID 2283651). The method in brief:
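Binary circulatory-malformation call at 120 hpf via brightfield imaging, relative to DMSO controls. Embryos (5D strain, chorion removed) received static, light-shielded exposure at 28C.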

The nature of assay [11]: Tanguay_ZF_120hpf_SWIM_legacy: (Legacy) Oregon State University Tanguay Lab 120 Hour Post-fertilization zebrafish Assay for Swim Bladder Malformation (AID 2283654).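 Note: swim bladder malformation in each larva scored yes or no under brightfield.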 The method in brief: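 Tropical 5D embryos dechorionated at 4 hpf; 1 embryo/well from 6 hpf; static, sealed, dark exposure at 28C until 120 hpf; final DMSO 0.64%; 5uM trimethyltin chloride positive control; swim bladder defect recorded yes/no; dead embryos not scored.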

The nature of assay [12]: Tanguay_ZF_120hpf_TRUN_legacy: (Legacy) Oregon State University Tanguay Lab 120 Hour Post-fertilization zebrafish Assay for Truncated Body (AID 2283655). The method in brief:
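Truncated body is recorded as a binary endpoint at 120 hpf by brightfield imaging of wild-type 5D larvae. Exposure runs statically from 6 hpf at 28C with 0.64% DMSO; embryos dying earlier are not scored.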

A short description of assay [13]: Tanguay_ZF_120hpf_PIG_legacy: (Legacy) Oregon State University Tanguay Lab 120 Hour Post-fertilization zebrafish Assay for Pigmentation Malformation (AID 2283650). The method in brief:
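Brightfield scoring of pigmentation malformation at 120 hpf, recorded as binary present/absent per larva. Exposure: dechorionated 5D wild-type embryos, one per well, static from 6 hpf at 28C, final DMSO 0.64% (vol/vol). Dead embryos not scored.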

Assay [14] is described as follows: Tanguay_ZF_120hpf_EYE_legacy: (Legacy) Oregon State University Tanguay Lab 120 Hour Post-fertilization zebrafish Assay for Eye Malformation (AID 2283636). The essentials:
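5D wild-type embryos, pronase-dechorionated at 4 hpf; static exposure 6–120 hpf, 28C, dark; DMSO 0.64% final; 5uM trimethyltin chloride positive control. Binary eye-defect scoring at 120 hpf; dead embryos not scored.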

The nature of assay [15]: Tanguay_ZF_120hpf_SOMI_legacy: (Legacy) Oregon State University Tanguay Lab 120 Hour Post-fertilization zebrafish Assay for Somite Malformation (AID 2283647). The method in brief:
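Read-out: presence or absence of somite malformation in 120 hpf larvae, gain-of-signal relative to DMSO baseline. Embryos lacked chorion (pronase, 4 hpf) and were exposed statically from 6 hpf at 28C; dead larvae not scored.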

A short description of assay [16]: Tanguay_ZF_120hpf_NC_legacy: (Legacy) Oregon State University Tanguay Lab 120 Hour Post-fertilization zebrafish Assay for Notochord and Tail Malformation (AID 2283656). The essentials:
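Binary notochord-distortion calls, made by brightfield inspection, form the read-out; activity is fitted in the positive direction against DMSO. Exposure ran statically from 6 to 120 hpf at 28C with 0.64% DMSO.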

For `CC1=NNC(=O)N(/N=C/c2cccnc2)C1`, the result in assay [1], in assay [2], in assay [3], in [4], in assay [5] and in assay [6] was inactive. In addition, the outcome in [7], in [8], in [9], in [10], in assay [11] and in [12] was inactive.

The term AC50 denotes the concentration giving half of the maximal activity seen. For `COc1ccc(C(=CC(=O)N2CCOCC2)c2ccc(Cl)cc2)cc1OC`, the AC50 in [1] was 48.3 µM (active); in assay [2], 9.11 µM (active); in [3], 35.4 µM (active); in assay [4], 43.7 µM (active); in assay [5] it was 42.6 µM (active); in assay [6] it was 34.2 µM (active). Moreover, the AC50 in assay [7] was 40.9 µM (active); in assay [8] it was 45.5 µM (active); in assay [9], 37.3 µM (active); in assay [12], 51.4 µM (active). Besides, the molecule was classed as inactive in [13] and in assay [10].

As to `CC(C)=CC1C(C(=O)OCN2C(=O)C3=C(CCCC3)C2=O)C1(C)C` (stereo unspecified), the call in [1], in [2], in assay [3], in assay [4], in [6] and in [7] was inactive. Further, the call in assay [8], in [9], in assay [10] and in [12] was inactive.

Consider `C#CCC1=C(C)C(OC(=O)C2C(C=C(C)C)C2(C)C)CC1=O` (stereo unspecified), for which the call in assay [1], in assay [14], in [3], in [4], in assay [5] and in [6] was inactive. Besides, the molecule was called inactive in assay [7], in assay [8], in [9], in assay [13] and in assay [10].

In the case of `CNc1cnn(-c2cccc(C(F)(F)F)c2)c(=O)c1Cl`, the molecule was called inactive in [1], in assay [2], in assay [3], in [4], in [6] and in assay [7]. Also, the molecule was classed as inactive in [8], in assay [9], in [13], in assay [10], in assay [11] and in [12].

With `C=C(C)[C@H]1Cc2c(ccc3c2O[C@@H]2COc4cc(OC)c(OC)cc4[C@@H]2C3=O)O1`, the call in assay [1], in assay [2], in assay [3], in assay [4], in assay [5] and in assay [6] was inactive. In addition, the result in assay [7], in [8], in assay [9], in assay [13], in assay [10] and in [11] was inactive. For the same molecule, the call in [12] was inactive.

For the molecule `CCCCOC(=O)c1ccccc1C(=O)O`, the molecule was called inactive in assay [1], in [2], in assay [3], in assay [4], in assay [5] and in assay [6]. Besides, the outcome in [7], in assay [8], in assay [9], in assay [13], in [10] and in assay [12] was inactive.

Take `S=C1NCCN1`: the molecule was classed as inactive in assay [1], in assay [2], in assay [3], in assay [5], in [6] and in assay [7]. Further, the molecule was called inactive in [15], in assay [9], in assay [13], in assay [11], in assay [12] and in assay [16].

Take `CCOP(=S)(OCC)Oc1ccc([N+](=O)[O-])cc1`: the outcome in assay [1], in assay [2], in [3], in assay [4], in assay [5] and in [6] was inactive. The outcome in assay [7], in assay [9] and in [12] was inactive.

Turning to `CCOP(=O)(OCC)Oc1cc(C)nc(C(C)C)n1`, the molecule was called inactive in assay [1], in [2], in assay [3], in [4], in assay [5] and in assay [6]. The result in assay [7], in assay [8], in assay [9], in assay [13], in assay [10] and in [11] was inactive. In addition, in assay [12], the outcome was inactive.
